Measured values published in publication PMC11006913.
Residue numbers refer to the chain shown, from its start.

What was measured:
Test in all cases: PBM; 200 nM protein, PBS
Conditions in all cases: dsDNA, one strand shown
SHOX [1] = molecular target: SHOX (Homo sapiens, UniProt O15266 103-189)
SHOX [2] = molecular target: SHOX (Homo sapiens, UniProt O15266 103-189, R173C)
CRX [3] = molecular target: CRX (Homo sapiens, UniProt O43186 26-111)
VAX1 = VAX1 (Homo sapiens, UniProt Q5SQQ9 86-172, T142I)
Sequence of VAX1 (Q5SQQ9 86-172 T142I): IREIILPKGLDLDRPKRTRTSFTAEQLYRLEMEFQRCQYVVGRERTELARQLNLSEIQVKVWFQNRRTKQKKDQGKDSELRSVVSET

CRX [4] = molecular target: CRX (Homo sapiens, UniProt O43186 26-111, R41L)
Sequence of CRX (Homo sapiens, UniProt O43186 26-111, R41L) (O43186 26-111 R41L): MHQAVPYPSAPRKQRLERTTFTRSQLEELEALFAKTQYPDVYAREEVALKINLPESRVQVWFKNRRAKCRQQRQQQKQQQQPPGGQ

SIX6 [5] = molecular target: T1, SIX6 (Homo sapiens, UniProt O95475 114-200, L167I)
T1 sequence: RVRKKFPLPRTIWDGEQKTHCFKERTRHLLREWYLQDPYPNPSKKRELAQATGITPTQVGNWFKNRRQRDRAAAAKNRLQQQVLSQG

SIX6 [6] = molecular target: T2, SIX6 (Homo sapiens, UniProt O95475 114-200, L143V)
T2 sequence: T1 sequence with L30V, I54L

SIX6 [7] = molecular target: T3, SIX6 (Homo sapiens, UniProt O95475 114-200, H141N)
T3 sequence: T1 sequence with H28N, I54L

SIX6 [8] = molecular target: T4, SIX6 (Homo sapiens, UniProt O95475 114-200, T165P)
T4 sequence: T1 sequence with T52P, I54L

SIX6 [9] = molecular target: T5, SIX6 (Homo sapiens, UniProt O95475 114-200, L167M)
T5 sequence: T1 sequence with I54M

SIX6 [10] = molecular target: T6, SIX6 (Homo sapiens, UniProt O95475 114-200, L143M)
T6 sequence: T1 sequence with L30M, I54L

SIX6 [11] = molecular target: T7, SIX6 (Homo sapiens, UniProt O95475 114-200, L143I)
T7 sequence: T1 sequence with L30I, I54L

SIX6 [12] = molecular target: T8, SIX6 (Homo sapiens, UniProt O95475 114-200, T165G)
T8 sequence: T1 sequence with T52G, I54L

SIX6 [13] = molecular target: T9, SIX6 (Homo sapiens, UniProt O95475 114-200, T139Q)
T9 sequence: T1 sequence with T26Q, I54L

CRX [14] = molecular target: CRX (Homo sapiens, UniProt O43186 26-111, E42D)
Sequence of CRX (Homo sapiens, UniProt O43186 26-111, E42D) (O43186 26-111 E42D): as the sequence (O43186 26-111 R41L) above, with L16R, E17D counted along it

SIX6 [15] = molecular target: T10, SIX6 (Homo sapiens, UniProt O95475 114-200, T165A)
T10 sequence: T1 sequence with T52A, I54L

SIX6 [16] = molecular target: T11, SIX6 (Homo sapiens, UniProt O95475 114-200, L167V)
T11 sequence: T1 sequence with I54V

SIX6 [17] = molecular target: T12, SIX6 (Homo sapiens, UniProt O95475 114-200)
T12 sequence: T1 sequence with I54L

SIX6 [18] = molecular target: T13, SIX6 (Homo sapiens, UniProt O95475 114-200, T165I)
T13 sequence: T1 sequence with T52I, I54L

VENTX [19] = molecular target: T14, VENTX (Homo sapiens, UniProt O95231 78-163, R121Q)
T14 sequence: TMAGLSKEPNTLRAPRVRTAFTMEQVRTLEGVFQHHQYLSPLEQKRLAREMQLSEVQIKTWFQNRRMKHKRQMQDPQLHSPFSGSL

VENTX [20] = molecular target: T15, VENTX (Homo sapiens, UniProt O95231 78-163, Y115F)
T15 sequence: T14 sequence with Y38F, Q44R

PITX2 = PITX2 (Homo sapiens, UniProt Q99697 72-157)
VENTX [21] = molecular target: T16, VENTX (Homo sapiens, UniProt O95231 78-163)
T16 sequence: T14 sequence with Q44R

Sequence of SHOX (Homo sapiens, UniProt O15266 103-189, R173C) (O15266 103-189 R173C): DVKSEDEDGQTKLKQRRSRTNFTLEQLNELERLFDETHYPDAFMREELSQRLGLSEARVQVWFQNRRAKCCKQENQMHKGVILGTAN
Sequence of SHOX (Homo sapiens, UniProt O15266 103-189) (O15266 103-189): as the sequence (O15266 103-189 R173C) above, with C71R counted along it
Sequence of CRX (Homo sapiens, UniProt O43186 26-111) (O43186 26-111): as the sequence (O43186 26-111 R41L) above, with L16R counted along it

CCCCGAAC
binding signal (SHOX [1]): 7.23 upbm affinity estimate (log intensity, higher = more binding, comparable within an allelic series) | binding signal (SHOX [2]): 7.26 upbm affinity estimate (log intensity, higher = more binding, comparable within an allelic series)

CGAGCGCA
binding signal (SHOX [1]): 7.22 upbm affinity estimate (log intensity, higher = more binding, comparable within an allelic series) | binding signal (SHOX [2]): 7.31 upbm affinity estimate (log intensity, higher = more binding, comparable within an allelic series)

CTGAGGCA
binding signal (SHOX [1]): 7.29 upbm affinity estimate (log intensity, higher = more binding, comparable within an allelic series) | binding signal (SHOX [2]): 7.31 upbm affinity estimate (log intensity, higher = more binding, comparable within an allelic series)

CGGTTGCC
binding signal (SHOX [1]): 7.18 upbm affinity estimate (log intensity, higher = more binding, comparable within an allelic series) | binding signal (SHOX [2]): 7.25 upbm affinity estimate (log intensity, higher = more binding, comparable within an allelic series)

CGCTACCC
binding signal (SHOX [1]): 7.24 upbm affinity estimate (log intensity, higher = more binding, comparable within an allelic series) | binding signal (SHOX [2]): 7.33 upbm affinity estimate (log intensity, higher = more binding, comparable within an allelic series)

CCCTCCTC
binding signal (SHOX [1]): 7.26 upbm affinity estimate (log intensity, higher = more binding, comparable within an allelic series) | binding signal (SHOX [2]): 7.13 upbm affinity estimate (log intensity, higher = more binding, comparable within an allelic series)

GGCCAGAC
binding signal (SHOX [1]): 7.3 upbm affinity estimate (log intensity, higher = more binding, comparable within an allelic series) | binding signal (SHOX [2]): 7.26 upbm affinity estimate (log intensity, higher = more binding, comparable within an allelic series)

TAACCTTA
binding signal (CRX [3]): 9.78 upbm affinity estimate (log intensity, higher = more binding, comparable within an allelic series)

CCGGATGC
binding signal (VAX1): 6.89 upbm affinity estimate (log intensity, higher = more binding, comparable within an allelic series)

CCGAGGGA
binding signal (VAX1): 7.23 upbm affinity estimate (log intensity, higher = more binding, comparable within an allelic series)

GCTAATAC
binding signal (CRX [4]): 10.9 upbm affinity estimate (log intensity, higher = more binding, comparable within an allelic series)

AGGTGCCC
binding signal (CRX [3]): 8.39 upbm affinity estimate (log intensity, higher = more binding, comparable within an allelic series) | binding signal (SIX6 [5]): 8.91 upbm affinity estimate (log intensity, higher = more binding, comparable within an allelic series) | binding signal (SIX6 [6]): 8.83 upbm affinity estimate (log intensity, higher = more binding, comparable within an allelic series) | binding signal (SIX6 [7]): 8.91 upbm affinity estimate (log intensity, higher = more binding, comparable within an allelic series) | binding signal (SIX6 [8]): 8.95 upbm affinity estimate (log intensity, higher = more binding, comparable within an allelic series) | binding signal (SIX6 [9]): 8.85 upbm affinity estimate (log intensity, higher = more binding, comparable within an allelic series) | binding signal (SIX6 [10]): 8.84 upbm affinity estimate (log intensity, higher = more binding, comparable within an allelic series) | binding signal (SIX6 [11]): 8.86 upbm affinity estimate (log intensity, higher = more binding, comparable within an allelic series) | binding signal (SIX6 [12]): 8.89 upbm affinity estimate (log intensity, higher = more binding, comparable within an allelic series) | binding signal (SIX6 [13]): 8.92 upbm affinity estimate (log intensity, higher = more binding, comparable within an allelic series) | binding signal (CRX [14]): 8.38 upbm affinity estimate (log intensity, higher = more binding, comparable within an allelic series) | binding signal (SIX6 [15]): 8.85 upbm affinity estimate (log intensity, higher = more binding, comparable within an allelic series) | binding signal (SIX6 [16]): 8.9 upbm affinity estimate (log intensity, higher = more binding, comparable within an allelic series) | binding signal (SIX6 [17]): 8.78 upbm affinity estimate (log intensity, higher = more binding, comparable within an allelic series) | binding signal (SIX6 [18]): 8.87 upbm affinity estimate (log intensity, higher = more binding, comparable within an allelic series) | binding signal (CRX [4]): 8.35 upbm affinity estimate (log intensity, higher = more binding, comparable within an allelic series)

CAGATTAA
binding signal (CRX [3]): 13.1 upbm affinity estimate (log intensity, higher = more binding, comparable within an allelic series) | binding signal (VENTX [19]): 10.7 upbm affinity estimate (log intensity, higher = more binding, comparable within an allelic series) | binding signal (VENTX [20]): 10.7 upbm affinity estimate (log intensity, higher = more binding, comparable within an allelic series) | binding signal (CRX [14]): 13.1 upbm affinity estimate (log intensity, higher = more binding, comparable within an allelic series) | binding signal (PITX2): 12.5 upbm affinity estimate (log intensity, higher = more binding, comparable within an allelic series)

CCCGACCC
binding signal (CRX [3]): 7.98 upbm affinity estimate (log intensity, higher = more binding, comparable within an allelic series) | binding signal (VENTX [19]): 7.97 upbm affinity estimate (log intensity, higher = more binding, comparable within an allelic series) | binding signal (VENTX [21]): 8.07 upbm affinity estimate (log intensity, higher = more binding, comparable within an allelic series) | binding signal (VENTX [20]): 8.09 upbm affinity estimate (log intensity, higher = more binding, comparable within an allelic series) | binding signal (CRX [14]): 8.12 upbm affinity estimate (log intensity, higher = more binding, comparable within an allelic series) | binding signal (CRX [4]): 8.25 upbm affinity estimate (log intensity, higher = more binding, comparable within an allelic series)

TAATCTGA
binding signal (CRX [3]): 12.9 upbm affinity estimate (log intensity, higher = more binding, comparable within an allelic series) | binding signal (VENTX [19]): 10.3 upbm affinity estimate (log intensity, higher = more binding, comparable within an allelic series) | binding signal (CRX [14]): 12.8 upbm affinity estimate (log intensity, higher = more binding, comparable within an allelic series) | binding signal (CRX [4]): 12.6 upbm affinity estimate (log intensity, higher = more binding, comparable within an allelic series)
